Targets with a hit are over-represented here; the source holds about 7,900 in all. About 0.6% of all pairs of compound and target were hits.
Columns and labels:
Experiment in all cases: log2 fold change, soluble protein after heating vs DMSO (PISA); higher = thermal stabilisation; K562 cells, 10 uM, 30 min; active = over 0.2 and 3.5 SD of the protein, either way, in both replicates (recomputed)
[1] = compound: COC1=CC=C(C=C1)CN2C=CC3=C2C=C(C=C3)C(=O)NO
How it was run: (§1)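 Soluble protein was defined as the supernatant after 21,000xg for 90 min. It came from K562 cells at 2×10^6 cells/mL given 10 μM compound for 30 min, heated in aliquots for 3 min across 48°C-58°C, pooled, and extracted in PBS with 0.5% NP-40 at 4°C, and was quantified by TMTpro 16plex LC-MS/MS with equalised channel sums. Thermal stability against control samples, from duplicates, is reported as log2 fold change.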

[2] = compound: CON(C)C(=O)N1N=C(c2cc(F)ccc2F)S[C@@]1(CCCN)c1ccccc1 [filanesib]
How it was run: as §1

[3] = compound: CO[C@H]1C[C@@H]2CC[C@@H](C)[C@@](O)(O2)C(=O)C(=O)N2CCCC[C@H]2C(=O)O[C@H]([C@H](C)C[C@@H]2CC[C@H](n3cnnn3)[C@H](OC)C2)CC(=O)[C@H](C)/C=C(\C)[C@@H](O)[C@@H](OC)C(=O)[C@H](C)C[C@H](C)/C=C/C=C/C=C/1C [zotarolimus]
How it was run: as §1

[4] = compound: COc1cc(C(=O)O)ccc1NC(=O)[C@@H]1N[C@@H](CC(C)(C)C)[C@](C#N)(c2ccc(Cl)cc2F)[C@H]1c1cccc(Cl)c1F [idasanutlin]
How it was run: as §1

[5] = compound: COc1cc(Nc2ncc3c(n2)-c2ccc(Cl)cc2C(c2c(F)cccc2OC)=NC3)ccc1C(=O)O [alisertib]
How it was run: as §1

[6] = compound: COc1cc2nc(-c3cc(F)ccc3O)nc(N[C@@H]3CNC[C@H]3C(C)(C)O)c2cc1OC
How it was run: as §1

[7] = compound: COc1cc2ncnc(Nc3ccc(F)c(Cl)c3)c2cc1OCCCN1CCOCC1 [gefitinib]
How it was run: as §1

[8] = compound: COc1cccc2cc(-c3nc([C@H]4CC[C@H](C(=O)O)CC4)n4ncnc(N)c34)[nH]c12
How it was run: as §1

[9] = compound: CS(=O)(=O)CCNCc1ccc(-c2ccc3ncnc(Nc4ccc(OCc5cccc(F)c5)c(Cl)c4)c3c2)o1 [lapatinib]
How it was run: as §1

[10] = compound: CS(=O)(=O)N1CCN(Cc2cc3nc(-c4cccc5[nH]ncc45)nc(N4CCOCC4)c3s2)CC1 [pictilisib]
How it was run: as §1

[11] = compound: CS(=O)(=O)c1ccc(-c2cnc(N)c(C(=O)Nc3ccccc3)n2)cc1
How it was run: as §1

[12] = compound: C[C@@H](Oc1cc(-c2cnn(C3CCNCC3)c2)cnc1N)c1c(Cl)ccc(F)c1Cl [crizotinib]
How it was run: as §1

[13] = compound: C[C@@H]1COCCN1C2=NC(=NC(=C2)C3(CC3)S(=O)(=O)C)C4=C5C=CNC5=CC=C4
How it was run: as §1

[14] = compound: C[C@H](C1=CC=C(C=C1)C(=O)NC2=C3C=CNC3=NC=C2)N
How it was run: as §1

[15] = compound: C[C@H](Nc1ncnc2nc[nH]c12)c1cc2cccc(Cl)c2c(=O)n1-c1ccccc1 [duvelisib]
How it was run: as §1

[16] = compound: Cc1cc(Nc2cc(CN3CCOCC3)c3nc(C)c(Cc4ccc(Cl)cc4F)n3n2)n[nH]1 [gandotinib]
How it was run: as §1

[17] = compound: Cc1cc(Nc2cc(N3CCN(C)CC3)nc(Sc3ccc(NC(=O)C4CC4)cc3)n2)n[nH]1 [tozasertib]
How it was run: as §1

[18] = compound: Cc1cc(SCc2sc(-c3ccc(C(F)(F)F)cc3)nc2C)ccc1OCC(=O)O
How it was run: as §1

[19] = compound: Cc1ccc(-n2nc(C(C)(C)C)cc2NC(=O)Nc2ccc(OCCN3CCOCC3)c3ccccc23)cc1 [doramapimod]
How it was run: as §1

[20] = compound: Cc1ccc(C(=O)N(CCCN)[C@@H](c2nc3cc(Cl)ccc3c(=O)n2Cc2ccccc2)C(C)C)cc1 [ispinesib]
How it was run: as §1

Measured: log2 fold change

GLCCI1 (UniProt Q86VQ1)
UniProt Q86VQ1, sequence (Q86VQ1 whole entry, looked up): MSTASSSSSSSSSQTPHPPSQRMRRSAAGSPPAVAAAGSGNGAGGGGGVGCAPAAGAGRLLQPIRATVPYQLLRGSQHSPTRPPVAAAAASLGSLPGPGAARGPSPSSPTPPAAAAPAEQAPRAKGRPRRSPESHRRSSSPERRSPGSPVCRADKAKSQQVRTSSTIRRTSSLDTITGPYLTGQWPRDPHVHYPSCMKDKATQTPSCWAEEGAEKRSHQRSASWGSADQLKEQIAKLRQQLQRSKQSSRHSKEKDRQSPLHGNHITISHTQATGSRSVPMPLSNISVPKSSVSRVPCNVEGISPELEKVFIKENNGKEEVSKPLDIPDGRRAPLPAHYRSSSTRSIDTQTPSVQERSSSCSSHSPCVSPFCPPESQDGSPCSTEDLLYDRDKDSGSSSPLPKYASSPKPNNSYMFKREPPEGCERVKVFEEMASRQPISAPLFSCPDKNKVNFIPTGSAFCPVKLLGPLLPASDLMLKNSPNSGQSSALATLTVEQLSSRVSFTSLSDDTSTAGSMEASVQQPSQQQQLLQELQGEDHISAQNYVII
inactive: [1] 0.009 | [2] 0.052 | [3] 0.067 | [4] 0.11 | [5] -0.025 | [6] -0.096 | [7] 0.109 | [8] 0.083 | [9] -0.02 | [10] -0.039 | [11] -0.008 | [12] 0.045 | [13] 0.024 | [14] 0.026 | [15] 0.023 | [16] 0.079 | [17] 0.009 | [18] 0.044 | [19] -0.032 | [20] 0.239

GUK1 isoform 2 (UniProt Q16774)
UniProt Q16774, sequence (Q16774 whole entry, looked up): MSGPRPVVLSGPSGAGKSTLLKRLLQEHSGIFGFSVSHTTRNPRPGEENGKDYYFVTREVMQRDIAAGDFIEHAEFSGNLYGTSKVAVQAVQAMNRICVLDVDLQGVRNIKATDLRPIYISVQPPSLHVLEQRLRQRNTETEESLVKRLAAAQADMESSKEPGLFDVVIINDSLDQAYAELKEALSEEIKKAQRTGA
inactive: [1] 0.215 | [2] -0.005 | [3] 0.022 | [4] -0.04 | [5] -0.048 | [6] 0.155 | [7] -0.05 | [8] -0.019 | [9] -0.001 | [10] 0.017 | [11] 0.13 | [12] -0.007 | [13] 0.161 | [14] 0.049 | [15] 0.123 | [16] -0.03 | [17] 0.018 | [18] 0.102 | [19] -0.004 | [20] 0.012

FEN1 (UniProt P39748)
inactive: [1] 0.06 | [2] -0.215 | [3] 0.027 | [4] -0.099 | [5] 0.019 | [6] 0.039 | [7] -0.029 | [8] 0.096 | [9] -0.098 | [10] -0.005 | [11] 0.018 | [13] 0.367 | [14] -0.018 | [15] 0.07 | [16] -0.162 | [17] -0.024 | [18] 0.177 | [19] -0.065 | [20] -0.126
active: [12] -0.488

HLTF (UniProt Q14527)
UniProt Q14527, sequence (Q14527 whole entry, looked up): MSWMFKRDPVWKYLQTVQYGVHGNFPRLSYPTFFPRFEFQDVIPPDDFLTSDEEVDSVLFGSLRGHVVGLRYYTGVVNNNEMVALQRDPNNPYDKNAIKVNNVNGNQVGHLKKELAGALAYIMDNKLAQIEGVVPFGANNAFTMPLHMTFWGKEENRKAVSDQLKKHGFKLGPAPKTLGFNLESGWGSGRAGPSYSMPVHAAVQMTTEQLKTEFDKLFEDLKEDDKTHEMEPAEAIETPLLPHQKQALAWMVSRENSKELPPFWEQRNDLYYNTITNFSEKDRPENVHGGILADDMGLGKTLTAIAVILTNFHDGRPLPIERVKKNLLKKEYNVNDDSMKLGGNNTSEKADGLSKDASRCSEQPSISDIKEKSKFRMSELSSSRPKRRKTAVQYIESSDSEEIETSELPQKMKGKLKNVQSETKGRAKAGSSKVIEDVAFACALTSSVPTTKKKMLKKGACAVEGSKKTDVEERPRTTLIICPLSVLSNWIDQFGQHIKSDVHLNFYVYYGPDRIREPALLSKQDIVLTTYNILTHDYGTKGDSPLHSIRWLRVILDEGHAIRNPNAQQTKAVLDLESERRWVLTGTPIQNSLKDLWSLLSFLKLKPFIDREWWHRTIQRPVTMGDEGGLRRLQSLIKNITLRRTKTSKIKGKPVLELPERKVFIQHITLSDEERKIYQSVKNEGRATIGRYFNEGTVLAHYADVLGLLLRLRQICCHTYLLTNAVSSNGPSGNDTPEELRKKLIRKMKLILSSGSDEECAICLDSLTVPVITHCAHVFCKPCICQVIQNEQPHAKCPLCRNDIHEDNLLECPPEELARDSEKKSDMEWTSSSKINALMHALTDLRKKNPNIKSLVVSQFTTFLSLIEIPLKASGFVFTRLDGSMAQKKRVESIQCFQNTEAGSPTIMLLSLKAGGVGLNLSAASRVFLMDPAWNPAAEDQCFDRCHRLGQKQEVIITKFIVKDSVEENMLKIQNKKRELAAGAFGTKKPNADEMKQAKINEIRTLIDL
inactive: [1] -0.027 | [2] -0.004 | [3] -0.042 | [4] -0.049 | [5] 0.008 | [6] 0.081 | [8] -0.126 | [9] 0.013 | [10] 0.007 | [11] -0.034 | [12] 0.045 | [13] -0.143 | [14] 0.006 | [15] -0.006 | [16] -0.078 | [17] -0.023 | [18] 0.063 | [19] -0.003 | [20] 0.006
active: [7] 0.334

GPAT4 (UniProt Q86UL3)
UniProt Q86UL3, sequence (Q86UL3 whole entry, looked up): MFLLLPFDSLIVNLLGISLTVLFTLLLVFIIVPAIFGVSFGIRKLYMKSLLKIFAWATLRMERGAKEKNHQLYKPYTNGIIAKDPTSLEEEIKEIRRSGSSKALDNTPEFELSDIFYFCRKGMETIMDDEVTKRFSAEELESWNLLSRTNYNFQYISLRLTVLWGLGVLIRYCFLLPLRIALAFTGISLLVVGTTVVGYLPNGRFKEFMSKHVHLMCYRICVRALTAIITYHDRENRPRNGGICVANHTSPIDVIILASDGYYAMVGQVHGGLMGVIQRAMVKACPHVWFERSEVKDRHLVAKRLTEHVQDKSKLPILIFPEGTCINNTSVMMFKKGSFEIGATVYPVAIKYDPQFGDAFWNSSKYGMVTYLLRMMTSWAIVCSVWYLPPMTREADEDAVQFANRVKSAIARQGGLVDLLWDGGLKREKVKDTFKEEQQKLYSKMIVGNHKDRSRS
inactive: [1] -0.034 | [2] -0.024 | [3] 0.055 | [4] -0.093 | [5] 0.01 | [6] 0.188 | [7] 0.006 | [8] -0.046 | [9] -0.031 | [10] 0.036 | [11] 0.15 | [13] 0.066 | [14] -0.071 | [15] 0.017 | [16] -0.009 | [17] 0.063 | [18] 0.061 | [19] -0.063 | [20] 0.194
active: [12] 0.287

IFRD1 (UniProt O00458)
UniProt O00458, sequence (O00458 whole entry, looked up): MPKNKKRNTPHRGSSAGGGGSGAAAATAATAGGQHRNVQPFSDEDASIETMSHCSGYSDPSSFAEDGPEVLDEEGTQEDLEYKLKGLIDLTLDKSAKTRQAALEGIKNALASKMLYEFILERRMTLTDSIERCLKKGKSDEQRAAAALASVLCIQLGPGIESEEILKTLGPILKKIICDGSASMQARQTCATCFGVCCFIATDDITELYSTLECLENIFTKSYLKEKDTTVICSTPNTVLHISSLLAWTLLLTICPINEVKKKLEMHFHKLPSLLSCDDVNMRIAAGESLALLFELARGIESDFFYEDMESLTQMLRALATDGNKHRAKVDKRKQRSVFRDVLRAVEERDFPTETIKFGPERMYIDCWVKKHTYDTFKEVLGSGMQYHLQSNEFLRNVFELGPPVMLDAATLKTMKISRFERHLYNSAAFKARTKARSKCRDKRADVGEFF
active: [13] 0.37
inactive: [1] -0.07 | [2] -0.017 | [3] 0.071 | [4] -0.042 | [5] -0.008 | [6] -0.25 | [7] 0.199 | [8] 0.253 | [9] 0.069 | [10] 0.214 | [11] 0.347 | [12] 0.004 | [14] 0.013 | [15] 0.002 | [16] 0.104 | [17] 0.035 | [18] -0.003 | [19] 0 | [20] -0.006

IGF2BP2 (UniProt Q9Y6M1)
UniProt Q9Y6M1, sequence (Q9Y6M1 whole entry, looked up): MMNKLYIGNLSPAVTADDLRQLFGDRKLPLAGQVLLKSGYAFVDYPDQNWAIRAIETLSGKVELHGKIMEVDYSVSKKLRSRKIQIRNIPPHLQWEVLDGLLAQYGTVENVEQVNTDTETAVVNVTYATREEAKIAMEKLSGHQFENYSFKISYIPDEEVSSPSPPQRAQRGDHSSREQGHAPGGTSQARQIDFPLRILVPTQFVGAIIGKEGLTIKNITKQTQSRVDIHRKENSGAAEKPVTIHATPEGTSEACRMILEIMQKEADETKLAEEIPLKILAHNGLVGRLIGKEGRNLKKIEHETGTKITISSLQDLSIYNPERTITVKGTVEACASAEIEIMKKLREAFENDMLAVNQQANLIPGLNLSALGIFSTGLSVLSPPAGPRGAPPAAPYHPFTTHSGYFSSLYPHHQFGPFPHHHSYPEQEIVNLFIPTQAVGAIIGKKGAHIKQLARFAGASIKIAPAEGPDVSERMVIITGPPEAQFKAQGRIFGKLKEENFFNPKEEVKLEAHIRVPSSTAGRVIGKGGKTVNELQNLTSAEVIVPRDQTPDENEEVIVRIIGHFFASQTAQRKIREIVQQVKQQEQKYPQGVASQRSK
inactive: [1] -0.111 | [2] 0.301 | [3] 0.104 | [4] 0.136 | [5] -0.103 | [6] -0.105 | [7] 0.007 | [8] -0.113 | [9] 0.046 | [10] -0.043 | [11] 0.009 | [12] -0.062 | [13] -0.186 | [15] -0.161 | [16] 0.139 | [17] 0.012 | [18] 0.158 | [19] 0.288 | [20] -0.182
active: [14] 0.531

GLUD2 (UniProt P49448)
UniProt P49448, sequence (P49448 whole entry, looked up): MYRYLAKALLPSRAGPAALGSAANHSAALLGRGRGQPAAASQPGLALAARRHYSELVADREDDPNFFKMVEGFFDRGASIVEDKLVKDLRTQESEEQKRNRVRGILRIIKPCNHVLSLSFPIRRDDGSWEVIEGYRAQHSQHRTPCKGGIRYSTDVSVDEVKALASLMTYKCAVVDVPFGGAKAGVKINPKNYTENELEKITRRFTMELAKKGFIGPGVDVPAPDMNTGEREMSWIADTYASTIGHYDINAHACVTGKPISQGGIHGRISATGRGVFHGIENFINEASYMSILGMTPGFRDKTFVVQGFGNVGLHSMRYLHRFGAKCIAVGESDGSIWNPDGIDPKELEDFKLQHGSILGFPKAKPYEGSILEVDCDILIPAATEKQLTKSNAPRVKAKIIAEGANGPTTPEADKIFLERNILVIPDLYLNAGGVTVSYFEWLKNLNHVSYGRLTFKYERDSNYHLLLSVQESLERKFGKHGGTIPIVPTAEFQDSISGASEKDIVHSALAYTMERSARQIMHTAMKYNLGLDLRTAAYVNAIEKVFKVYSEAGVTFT
inactive: [1] -0.041 | [2] -0.032 | [3] 0.123 | [4] -0.07 | [5] -0.06 | [6] -0.003 | [7] 0.061 | [8] 0.023 | [9] 0.191 | [10] 0.216 | [11] 0.102 | [12] 0.003 | [13] 0.011 | [14] -0.062 | [15] 0.191 | [16] 0.064 | [17] -0.095 | [18] 0.016 | [19] 0.041 | [20] 0

FKBP4 (UniProt Q02790)
UniProt Q02790, sequence (Q02790 whole entry, looked up): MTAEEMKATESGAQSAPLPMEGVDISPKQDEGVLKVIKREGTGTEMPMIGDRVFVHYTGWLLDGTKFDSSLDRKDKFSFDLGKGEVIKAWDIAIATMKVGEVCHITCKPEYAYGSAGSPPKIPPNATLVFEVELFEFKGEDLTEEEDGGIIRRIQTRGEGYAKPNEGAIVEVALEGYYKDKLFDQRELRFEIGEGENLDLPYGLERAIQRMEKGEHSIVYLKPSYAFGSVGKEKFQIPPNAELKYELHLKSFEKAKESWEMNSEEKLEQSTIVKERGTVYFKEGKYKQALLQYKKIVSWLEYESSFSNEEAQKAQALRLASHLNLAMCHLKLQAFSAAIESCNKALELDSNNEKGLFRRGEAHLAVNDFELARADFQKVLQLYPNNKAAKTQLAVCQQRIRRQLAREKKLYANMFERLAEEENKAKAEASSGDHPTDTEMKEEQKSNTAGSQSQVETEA
inactive: [1] 0.015 | [2] -0.066 | [3] 0.077 | [4] -0.048 | [5] -0.018 | [6] 0.031 | [7] 0.008 | [8] 0.009 | [9] -0.062 | [10] 0.027 | [11] 0.013 | [12] -0.008 | [13] 0.042 | [14] -0.068 | [15] 0.019 | [16] -0.105 | [17] -0.005 | [18] 0.077 | [19] -0.052 | [20] -0.017

GOLGB1 isoform 2 (UniProt Q14789)
active: [2] 0.337 | [13] -0.314
inactive: [1] -0.16 | [3] -0.04 | [4] 0.066 | [5] -0.069 | [6] 0.072 | [7] -0.02 | [8] -0.051 | [9] 0.046 | [10] 0.066 | [11] -0.135 | [12] -0.012 | [14] 0.19 | [15] 0.004 | [16] -0.031 | [17] 0.211 | [18] -0.025 | [19] 0.056 | [20] 0.012

HNRNPH2 (UniProt P55795)
UniProt P55795, sequence (P55795 whole entry, looked up): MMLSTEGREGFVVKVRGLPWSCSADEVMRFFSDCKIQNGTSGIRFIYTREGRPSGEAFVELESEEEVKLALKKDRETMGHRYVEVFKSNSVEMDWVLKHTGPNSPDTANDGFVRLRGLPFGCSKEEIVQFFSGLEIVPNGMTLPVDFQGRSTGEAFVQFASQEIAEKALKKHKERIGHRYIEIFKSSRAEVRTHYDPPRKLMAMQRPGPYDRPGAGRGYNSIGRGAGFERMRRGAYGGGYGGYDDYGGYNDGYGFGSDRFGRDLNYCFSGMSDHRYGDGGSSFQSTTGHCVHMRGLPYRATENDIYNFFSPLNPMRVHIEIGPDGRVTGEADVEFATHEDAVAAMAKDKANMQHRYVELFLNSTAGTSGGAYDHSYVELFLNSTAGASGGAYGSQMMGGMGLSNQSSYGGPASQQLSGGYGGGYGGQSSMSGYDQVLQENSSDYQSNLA
inactive: [1] 0.003 | [2] 0.033 | [3] 0.079 | [4] 0.001 | [5] 0.058 | [6] -0.231 | [7] 0.02 | [8] -0.079 | [9] 0.057 | [10] -0.021 | [11] 0.029 | [12] -0.171 | [13] 0.096 | [14] -0.023 | [15] 0.054 | [16] 0.06 | [17] 0.113 | [18] 0.177 | [19] -0.024 | [20] -0.159

HADHA (UniProt P40939)
inactive: [1] 0.267 | [2] 0.082 | [3] 0.081 | [4] -0.321 | [5] -0.035 | [6] 0.155 | [7] 0.209 | [8] -0.088 | [9] 0.148 | [10] 0.425 | [11] -0.058 | [12] 0.079 | [13] 0.068 | [14] -0.017 | [15] 0.201 | [16] 0.086 | [17] -0.154 | [18] 0.154 | [19] 0.176 | [20] 0.171

From the supplement of paper PMC10849652
